The whole screen tested about 63,000 compounds, of which about 1,100 (1.7%) were called active. For the sample, actives were picked, then their nearest neighbours and some compounds at random. Results with a measured potency or affinity are listed apart. A number with no mark means an inactive call. Cut-off read from the data, not from the text of the source: active = cytotoxicity above about 50%; inactive = the rest.

The experiment can be described thus: HPDE-C7 pancreatic duct cell viability loss – fluorescence, HTS (AID 430).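 Note: cells exposed to compound for 48 hours before viability readout; 0% = vehicle and 100% = reference cytotoxic drug.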 The conditions noted are these: HPDE-C7 pancreatic duct cells viability, at 10 µM, stronger effect = higher value.
In the case of `COc1ccc(CNC(=O)C2CC(c3ccc(OC)cc3)=NO2)cc1` (stereo unspecified), the cytotoxicity is 17.5%.

As for `CCN(CC)c1ccc(NC(=O)c2cc(OC)cc(OC)c2)c(C)c1`, the cytotoxicity is 53.5% (active).

For the compound `Cc1oc(-c2ccc(Cl)cc2)nc1CN1CCC(C(=O)N2CCN(Cc3ccccc3)CC2)CC1`, the cytotoxicity is 9.6%.

Turning to `O=C(Nc1ccc2c(c1)OCO2)C(c1ccccc1)N1CCCCC1` (stereo unspecified), the cytotoxicity was -14%.

As for `Cc1[nH]c2ccc(-c3nnc(SCC(=O)c4ccc(F)cc4)o3)cc2c1C`, the cytotoxicity was 1.7%.

Regarding `CCOC(=O)c1csc(Nc2nc3ccc(F)cc3s2)n1`, the cytotoxicity is 40.1%.

Take `CC(=O)Oc1c(S(=O)(=O)c2ccc(C)cc2)c(C)nn1C(C)(C)C`: the cytotoxicity is 12.6%.

As to `CCCOc1c(OC)cccc1C1CC(=O)Nc2cc3c(cc21)OCO3` (stereo unspecified), the cytotoxicity is 12.7%.

As to `COC(=O)CSc1ncnc2c1sc1nc(-c3ccco3)c3c(c12)CC(C)(C)OC3`, the cytotoxicity was 15%.

`CCC(C)(C)n1nnnc1C(c1cc2ccc(C)cc2[nH]c1=O)N(Cc1cccnc1)Cc1ccco1` (stereo unspecified): the cytotoxicity is 23.4%.

As for `COc1ccc(NC(=O)CSc2nc3ccccc3c(=O)n2-c2ccc3c(c2)OCO3)c(OC)c1`, the cytotoxicity was 33.6%.

With `CC1=C(C#N)C(c2cn(-c3ccccc3)nc2-c2cccs2)C(C#N)=C(C)N1`, the cytotoxicity was 41.2%.

Regarding `COc1ccc(OC)c(S(=O)(=O)n2nnc3ccccc32)c1`, the cytotoxicity is -7%.

Turning to `CCOC(=O)c1[nH]c2c(c1C)C(=O)CC(c1ccc(OCC)c(OC)c1)C2` (stereo unspecified), the cytotoxicity was -5%.

As for `CC(C)C(=O)Nc1ccc(NC(=O)c2cccc(F)c2)cn1`, the cytotoxicity is -7.5%.

For the compound `CCC(C)(C)n1nnnc1C(c1ccccc1F)N1CCC(C(N)=O)CC1` (stereo unspecified), the cytotoxicity was 56.3% (active).

For `C(=N\n1cnnc1)/c1cccc(OCCOc2ccccc2)c1`, the cytotoxicity was 2.1%.

With `Cc1cccc(C)c1NC(=O)C(c1ccccc1)N1CCC2(CC1)OCCO2` (stereo unspecified), the cytotoxicity was 9.2%.

`CN(C)c1ccc(-c2nn3c(-c4ccncc4)nnc3s2)cc1`: the cytotoxicity is -9.1%.

In the case of `CCN1CCN(c2ncc3c(n2)CC(c2ccc(OC)c(OC)c2)CC3=O)CC1` (stereo unspecified), the cytotoxicity is 7.7%.

Regarding `CC1CCCCC1NC(=O)C1CCN(S(=O)(=O)c2ccc3c(c2)CCC(=O)N3)CC1` (stereo unspecified), the cytotoxicity is -18.5%.

Regarding `N#CC(C(=O)NCc1ccccc1)c1nc2ccccc2nc1N1CCCC1` (stereo unspecified), the cytotoxicity was -2%.

As to `Cn1c(C(=O)N2CCN(c3ccccc3F)CC2)cc2c(=O)n(C)c3ccccc3c21`, the cytotoxicity is 5.3%.

Take `O=C(O)c1oc2ccccc2c1-n1cccc1`: the cytotoxicity was 9.5%.

For `O=S(=O)(Nc1ccc2c(c1)OCCO2)c1cccc2cccnc12`, the cytotoxicity is -0.7%.

In the case of `COc1ccc(-c2noc(C3CCCN(C(=O)c4cccs4)C3)n2)cc1` (stereo unspecified), the cytotoxicity was -9%.

For the compound `O=C(Nc1cccc(Cl)c1)N1CCN(Cc2ccccc2)CC1`, the cytotoxicity is 17.3%.

`COc1nc(Nc2nc3ccccc3c(=O)[nH]2)nc2ccc(C)cc12`: the cytotoxicity was 86.7% (active).

In the case of `O=C(O)C1CC(=O)N(c2ccc(F)cc2)C1` (stereo unspecified), the cytotoxicity was -16.5%.

Regarding `Cc1ccc(C(=O)NCCn2cc(SCC(=O)Nc3nnc(C)s3)c3ccccc32)cc1`, the cytotoxicity is -2%.

As to `COc1ccc(NC2=NC3(CCCCC3)N=C(N)N2)cc1`, the cytotoxicity was 4.1%.

Consider `Cc1ccccc1-n1c(C)nnc1SCC(=O)N1CC(=O)Nc2ccccc21`, for which the cytotoxicity was 4.2%.

With `N#Cc1c2c(c(=S)n(-c3ccccc3)c1N)CCCC2`, the cytotoxicity was 1.6%.

As for `Cc1cc(NC(=O)c2cc(-c3cccnc3)nc3c(C)c(C)ccc23)no1`, the cytotoxicity is 22.3%.

On to `Cc1cccc(-c2nnc(NC(=O)c3ccc(Cl)cc3)o2)c1`, for which the cytotoxicity is 79.5% (active).

In the case of `O=C(Nc1ccc(N2CCOCC2)cc1)Nc1ccc2nc(-c3ccco3)c(-c3ccco3)nc2c1`, the cytotoxicity was 76.2% (active).

As for `O=c1[nH]c2ccccc2n1CCCN1CCN(C(c2ccccc2)c2ccccc2)CC1`, the cytotoxicity was -7.2%.

As for `c1ccc(C2=Nn3c(nnc3-c3n[nH]c4c3CCC4)SC2)cc1`, the cytotoxicity was 8.7%.

With `Cc1ccc(NC(=O)CN(C)S(=O)(=O)c2cccc3cccnc23)cc1`, the cytotoxicity is 0.4%.

With `CCn1c(-c2ccco2)nc2ccccc21`, the cytotoxicity was 6.2%.

On to `COc1cc([C@@H]2c3cc4c(cc3[C@H](O)[C@H]3COC(=O)[C@H]23)OCO4)cc(OC)c1OC`, for which the cytotoxicity is 67.2% (active).

Turning to `CCOC(=O)c1sc(NC(=O)c2cccs2)cc1C`, the cytotoxicity is -16.1%.

Consider `COc1cc(S(=O)(=O)N2CCN3CCCC3C2)ccc1-n1cnnn1` (stereo unspecified), for which the cytotoxicity is 5.7%.

On to `CC1(C)Cc2c(sc3c2c(=N)n(Cc2ccco2)c(=O)n3Cc2ccc(F)cc2)CO1`, for which the cytotoxicity was 5.6%.

On to `Cc1ccc(C(=O)Nc2ccccc2N2CCN(C(=O)C(C)C)CC2)cc1C`, for which the cytotoxicity is -15%.

In the case of `CCOC(=O)C1=C(C)NC(SCc2cc(=O)[nH][nH]2)=C(C#N)C1c1cccs1` (stereo unspecified), the cytotoxicity is 37.1%.

Regarding `CC(=O)Nc1ccc(NS(=O)(=O)c2ccc(Cl)c(C(=O)O)c2)cc1`, the cytotoxicity was 0.9%.

For the compound `CCOC(=O)C1=C(C)NC(=O)NC1c1ccc(OC)c(Cl)c1` (stereo unspecified), the cytotoxicity was -1.8%.

Take `COc1ccccc1-n1c(=O)oc2ccc(Cl)cc2c1=O`: the cytotoxicity was 59.7% (active).

For the compound `COC(=O)c1ccccc1NC(=O)CSc1nnc(-c2cccc(NC(C)=O)c2)n1C`, the cytotoxicity is 6.2%.

With `COc1cc(OC)cc(-n2c3nc4ccccc4nc3c3c(=O)n(CC4CCCO4)cnc32)c1` (stereo unspecified), the cytotoxicity was -11.1%.

Regarding `Cc1ccc(NC(=O)CSC2=C(C#N)C(c3ccco3)C3=C(CC(C)(C)CC3=O)N2)cc1` (stereo unspecified), the cytotoxicity is 57.2% (active).

As for `COC(=O)CSc1nnc(CSc2nc(C)cc(C)n2)n1Cc1ccco1`, the cytotoxicity is -2.1%.

For `CCN(CC)CCNC(=O)c1ccc2c(c1)ncn2C1CCCCC1`, the cytotoxicity is 0.5%.

With `Cc1cccc(N(Cc2nnc3n2CCCCC3)C(=O)Nc2ccccc2)c1`, the cytotoxicity is -21.7%.

As to `Cc1ccc2nc(NCCO)nc(-c3ccccc3)c2c1`, the cytotoxicity was 16.6%.

`O=C1CC(c2cccc(Cl)c2)Cc2nc(N3CCOCC3)ncc21` (stereo unspecified): the cytotoxicity was -14.6%.

As for `COc1ccc2c3c(cccc13)OCC2=O`, the cytotoxicity was 8.3%.

Regarding `COCCNC(=O)C(c1ccccc1C)N(CCOC)C(=O)Cn1nnc2ccccc21` (stereo unspecified), the cytotoxicity is 4.3%.

Regarding `Cc1cc(C(=O)NCCN2CCN(c3cccc(Cl)c3)CC2)n(-c2ccccc2)n1`, the cytotoxicity is 55.2% (active).

As to `CCCCCNC(=O)c1ccc2c(=O)n(CC3CCCO3)c(=O)[nH]c2c1` (stereo unspecified), the cytotoxicity was -2.3%.

(Values after PubChem BioAssay AID430 (Sanford-Burnham Center for Chemical Genomics, 2006).)
